Source: PubChem BioAssay (NCATS)
Records with an inconclusive call do not appear. Activity calls are given as the source filed them. Unless noted, calls follow the shape of the dose curve; as a rule, active = well fitted curve in the direction sought with a large enough effect; inconclusive = small, poorly fitted or top-dose-only effect, or another doubt; inactive = no such curve, though single readings can be large; an effect the other way counts as inactive or inconclusive.

How the values were obtained:
[1] = biological target: Lysosomal acid glucosylceramidase (Homo sapiens) (UniProt P04062); test: Glucocerebrosidase-p2 (AID 348; in the data active = potency below about 10 µM; also: potency is read from the fitted curve at half-maximal effect); details: purified GBA, blue fluorogenic substrate, 40 min
Method in brief: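 Compounds titrated from 0.6 nM upwards against 0.2 nM enzyme in pH 5.9 citric acid/KH2PO4, taurocholate, tween-20; blue fluorogenic substrate 80 uM, 40 min room temperature, stopped and read Ex 365/Em 440 for AC50.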

[2] = AP1 Signaling Pathway (AID 357; active = well fitted curve in either direction with a large enough effect, not every such curve was filed as active;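 also: ME-180 reporter cells stimulated with EGF at its EC50 level; % is scaled to controls: 0 for no effect and ±100 for the full control effect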); details: ME-180 AP-1-bla reporter, EGF-induced, beta-lactamase ratio, 5 h; at 7.69 µM (top of the series) unless noted
Method in brief: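 Titration-series screen for positive or negative modulators of EC50 EGF-induced signaling in ME-180 cells carrying an AP-1-driven beta-lactamase reporter. After 5 hours at 37 degrees Celsius, CCF4 460nm/530nm emission ratio gave %Activity; AC50 values derived.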

[3] = NFAT Signaling Pathway (AID 444; active = well fitted curve in either direction with a large enough effect, not every such curve was filed as active;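 also: carbachol stimulus at about its EC50 of 1 µM final; % is scaled to controls: 0 for no effect and ±100 for the full control effect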); details: Jurkat NFAT-bla M1, carbachol, beta-lactamase ratio, 5 h; at 7.69 µM (top of the series) unless noted
Method in brief: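 Jurkat cells carrying an NFAT-driven β-lactamase reporter and co-transfected muscarinic M1 receptor were treated with compound plus carbachol (1 uM final, an EC50 level) for 5 h at 37 °C. CCF4 loading followed for 1 h at RT; 460/530 nm ratio gave %activity.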

[4] = Stat Signaling Pathway (AID 446; active = well fitted curve in either direction with a large enough effect, not every such curve was filed as active;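 also: ME-180 cervical cancer cells given 40 pM IL-6 alongside compound; SIE-controlled beta-lactamase reporter measured as 460/530 nm FRET emission ratio; % is scaled to controls: 0 for no effect and ±100 for the full control effect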); details: ME-180 SIE beta-lactamase reporter, IL-6 stimulated, 5 h; at 7.69 µM (top of the series) unless noted
Method in brief: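 IL-6/STAT signaling read in ME-180 cells via an SIE beta-lactamase reporter. Stimulus was 40 pM IL-6 (its AC50) for 5 hrs, so both activation and inhibition register.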

[5] = biological target: Glucocorticoid receptor (Homo sapiens) (UniProt P04150); test: GR-GFP Redistribution (AID 450;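 active = compounds whose dose series gives a full or clear partial fitted curve of increased nuclear translocation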; also: potency is read from the fitted curve at half-maximal effect); details: U2OS GR-GFP nuclear translocation, laser cytometry, 2 h
[6] = biological target: Glucocorticoid receptor (Homo sapiens) (UniProt P04150); test: GR-EFC Redistribution (AID 451; calls by dose curve; also: potency is read from the fitted curve at half-maximal effect); details: CHO-K1 GR-EFC translocation, beta-gal luminescence, 2 h
Method in brief: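 CHO-K1 cells stably expressing nuclear-localized β-gal enzyme acceptor and GR fused C-terminally to the enzyme donor fragment; ligand-driven nuclear translocation restores β-gal by complementation. Compounds titrated up to 46 uM final, 2 h at 37 °C; luminescence read.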

[7] = biological target: Mitogen-activated protein kinase 10 (Mus musculus) (UniProt Q61831); test: JNK3 AlphaScreen Assay (AID 530; active = well fitted curve in either direction with a large enough effect, not every such curve was filed as active;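 also: kinase came from lysate of stimulated human HepG2 cells; signal reports phosphorylation of biotinylated GST-cJun 1-79 at Ser73 with 10 µM ATP; % is scaled to controls: 0 for no effect and ±100 for the full control effect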); details: JNK3 lysate, c-Jun phosphorylation; series mostly up to 57.1 µM
Method in brief: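 JNK3 came from HepG2 lysates pre-activated with IL-1beta and TNF-alpha and phosphorylated biotinylated GST-cJun (1-79) at 10 uM ATP, pH 7.6, room temperature. Compounds were titrated. AlphaScreen signal used anti-phospho-cJun (Ser73) antibody.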

[8] = biological target: 3',5'-cyclic-AMP phosphodiesterase 4B (Homo sapiens) (UniProt Q07343); test: qHTS Assay for Inhibitors of PDE-IV (AID 607; active = well fitted activation curve with a large enough effect in the main read-out, with a control signal flat, not every such curve was filed as active; also: % of control where 0% means no effect); details: HEK293 ACTOne CNG channel cells, membrane potential fluorescence; series mostly up to 22.9 µM
Method in brief: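 Live HEK293 cells with a modified cyclic nucleotide-gated (CNG) channel report intracellular cAMP via membrane-potential dye fluorescence (ex 535/em 590 nm). Endogenous PDE-IV was targeted. Compounds were tested at up to 22.9 uM final; RO 20-1724 100 uM served as control.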

[9] = qHTS Assay for Lipid Storage Modulators (AID 1519; calls by dose curve); details: Drosophila S3 cells, BODIPY lipid droplet/cell ratio, laser cytometry, cells loaded with oleic acid; for activity change, negative = inhibition: at 57.5 µM (top of the series)
Method in brief: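 Cells seeded at 5,000 per well were treated with compounds over a concentration series and loaded with oleic acid (400 uM, as added). Lipid droplet fluorescence (488 nm excitation, 500-530 nm channel) was read by laser-scanning cytometry and normalized to 20 uM Triacsin C.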

[10] = biological target: Dual specificity protein kinase CLK4 (Homo sapiens) (UniProt Q9HAZ1); test: qHTS Assay for Inhibitors of CDC-like Kinase 4 (Kinase-Glo Assay) (AID 1770); details: recombinant Clk4, Kinase-Glo ATP depletion luminescence; series mostly up to 66.7 µM; also: nearly all actives have a fitted effect of over 65% in size; also: potency is read from the fitted curve at half-maximal effect
Method in brief: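 Luminescent ATP-depletion read-out (Kinase-Glo) after 4.5 h room-temperature reaction of Clk4 (25 nM final) with RS peptide (100 uM) and ATP (1 uM), pH 7.5 Tris buffer with MgCl2 and DTT.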

[11] = biological target: Dual specificity protein kinase CLK4 (Homo sapiens) (UniProt Q9HAZ1); test: qHTS Assay for Inhibitors of CDC-like Kinase 4 (ADP-Glo Assay) (AID 1771); details: recombinant CLK4, ADP-Glo luminescence; series mostly up to 80 µM; also: nearly all actives have a fitted effect of over 70% in size; also: potency is read from the fitted curve at half-maximal effect
Method in brief: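 Kinase reaction: Clk4 at 25 nM, RS repeat peptide substrate at 100 uM, ATP at 1 uM, 1 hr, room temperature. Product ADP detected as luciferase signal via ADP-Glo.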

[12] = biological target: Dual specificity protein kinase CLK4 (Homo sapiens) (UniProt Q9HAZ1); test: qHTS Assay for Inhibitors of CDC-like Kinase 4 (ADP-FP Assay) (AID 1795); details: Transcreener ADP fluorescence polarization; series mostly up to 50 µM; also: nearly all actives have a fitted effect of over 60% in size; also: potency is read from the fitted curve at half-maximal effect
Method in brief: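 Kinase activity was measured as ADP production using Transcreener orange tracer (4 nM) and ADP antibody (1 ug/mL) fluorescence polarization, with ADP calculated from a calibration curve. The 1 h reaction contained 6.25 nM Clk4, 1 uM ATP and 100 uM RS peptide at pH 7.5 with Mg2+.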

[13] = biological target: Ubiquitin carboxyl-terminal hydrolase 1 (Homo sapiens) (UniProt O94782); test: Inhibitors of USP1/UAF1: Pilot qHTS (AID 504865); details: purified USP1/UAF1, Ub-rhodamine cleavage fluorescence; series mostly up to 54.9 µM;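 also: rhodamine fluorescence freed from ubiquitin-rhodamine substrate followed over time; top concentration of the series differs between compounds; % is scaled to controls: 0 for no effect and ±100 for the full control effect; nearly all actives have a fitted effect of over 35% in size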
Method in brief: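 Deubiquitinase activity followed as kinetic rhodamine fluorescence release from 150 nM Ub-Rho. 1 nM USP1/UAF1 with compound, after 15 min room-temperature preincubation, in HEPES pH 7.8 buffer containing TCEP, EDTA, BSA and Tween-20.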

[14] = Primary qHTS for small molecule stabilizers of the endoplasmic reticulum resident proteome: Secreted ER Calcium Modulated Protein (SERCaMP) assay (AID 1508630); details: SH-SY5Y GLuc-SERCaMP (Gaussia luciferase released on ER calcium loss) secretion, thapsigargin, luminescence; series mostly up to 38.4 µM; also: % is scaled to controls: 0 for no effect and ±100 for the full control effect
Method in brief: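 GLuc-SERCaMP-expressing SH-SY5Y cells, pretreated 16 h with compound, are challenged with thapsigargin to empty ER calcium stores; after 4 h, coelenterazine is added directly to the medium and luminescence is imaged.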

[15] = qHTS Assay for Identification of Small Molecule Agonists for Hypoxia Response Element Signaling Pathway (AID 914; active = well fitted activation curve with a large enough effect in the signal ratio, with a control signal flat, not every such curve was filed as active; the % refers to the signal ratio; also: % of control where 0% means no effect); details: ME-180 (cervical carcinoma) HRE-bla reporter, beta-lactamase ratio, CoCl2, 17 h; activation: stronger effect = higher value
Method in brief: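 In Opti-MEM containing 0.5% dialyzed FBS and 10 mM HEPES, ME-180 HRE-bla cells received a compound titration and EC50 CoCl2. They were incubated 17 hours, then CCF4-loaded 2.5 hours at room temperature before ratio reading.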

[16] = measured here: cell count channel max response
[17] = measured here: lipid channel max response

Chain of Ubiquitin carboxyl-terminal hydrolase 1 (Homo sapiens) (O94782 whole entry, looked up): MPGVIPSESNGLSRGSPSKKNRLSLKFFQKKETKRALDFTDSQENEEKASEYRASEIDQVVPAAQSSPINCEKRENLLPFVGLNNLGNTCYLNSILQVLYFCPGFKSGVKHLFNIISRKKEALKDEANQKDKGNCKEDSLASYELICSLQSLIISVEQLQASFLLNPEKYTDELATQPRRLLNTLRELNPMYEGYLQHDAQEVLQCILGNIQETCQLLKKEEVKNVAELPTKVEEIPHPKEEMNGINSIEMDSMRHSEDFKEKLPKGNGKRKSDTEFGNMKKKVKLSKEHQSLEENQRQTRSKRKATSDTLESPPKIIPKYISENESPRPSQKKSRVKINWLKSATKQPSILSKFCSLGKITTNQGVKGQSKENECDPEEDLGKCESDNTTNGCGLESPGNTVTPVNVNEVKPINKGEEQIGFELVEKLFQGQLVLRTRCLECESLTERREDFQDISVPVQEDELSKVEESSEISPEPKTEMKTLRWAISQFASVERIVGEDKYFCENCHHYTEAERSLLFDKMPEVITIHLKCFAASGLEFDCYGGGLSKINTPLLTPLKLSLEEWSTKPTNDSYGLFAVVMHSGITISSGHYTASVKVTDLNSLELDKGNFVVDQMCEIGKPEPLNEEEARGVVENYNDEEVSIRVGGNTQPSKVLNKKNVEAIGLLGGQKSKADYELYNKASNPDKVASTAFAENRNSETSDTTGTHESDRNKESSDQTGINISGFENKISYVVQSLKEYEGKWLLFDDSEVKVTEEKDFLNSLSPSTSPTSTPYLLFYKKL
Chain of Glucocorticoid receptor (Homo sapiens) (P04150 whole entry, looked up, the tested form may be a part): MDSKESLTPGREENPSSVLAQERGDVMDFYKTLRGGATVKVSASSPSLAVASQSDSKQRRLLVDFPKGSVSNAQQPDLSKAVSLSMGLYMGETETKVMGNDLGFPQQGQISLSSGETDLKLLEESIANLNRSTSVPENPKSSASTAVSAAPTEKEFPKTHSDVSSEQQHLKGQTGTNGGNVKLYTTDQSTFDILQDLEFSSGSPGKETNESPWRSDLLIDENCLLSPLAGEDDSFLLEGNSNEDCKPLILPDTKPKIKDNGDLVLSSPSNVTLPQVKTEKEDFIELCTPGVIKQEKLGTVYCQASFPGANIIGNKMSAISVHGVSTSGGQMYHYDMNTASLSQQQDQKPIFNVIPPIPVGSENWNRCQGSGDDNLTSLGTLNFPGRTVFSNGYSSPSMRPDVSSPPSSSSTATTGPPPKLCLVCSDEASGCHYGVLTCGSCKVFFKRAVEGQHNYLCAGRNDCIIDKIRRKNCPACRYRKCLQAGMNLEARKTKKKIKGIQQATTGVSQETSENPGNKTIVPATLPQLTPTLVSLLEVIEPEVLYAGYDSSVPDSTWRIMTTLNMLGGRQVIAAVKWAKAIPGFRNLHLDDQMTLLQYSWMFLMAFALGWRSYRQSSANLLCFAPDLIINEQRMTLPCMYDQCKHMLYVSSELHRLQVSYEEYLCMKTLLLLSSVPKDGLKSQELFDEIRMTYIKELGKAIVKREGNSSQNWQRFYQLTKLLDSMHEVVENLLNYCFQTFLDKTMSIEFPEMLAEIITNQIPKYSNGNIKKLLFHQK
Chain of 3',5'-cyclic-AMP phosphodiesterase 4B (Homo sapiens) (Q07343 whole entry, looked up): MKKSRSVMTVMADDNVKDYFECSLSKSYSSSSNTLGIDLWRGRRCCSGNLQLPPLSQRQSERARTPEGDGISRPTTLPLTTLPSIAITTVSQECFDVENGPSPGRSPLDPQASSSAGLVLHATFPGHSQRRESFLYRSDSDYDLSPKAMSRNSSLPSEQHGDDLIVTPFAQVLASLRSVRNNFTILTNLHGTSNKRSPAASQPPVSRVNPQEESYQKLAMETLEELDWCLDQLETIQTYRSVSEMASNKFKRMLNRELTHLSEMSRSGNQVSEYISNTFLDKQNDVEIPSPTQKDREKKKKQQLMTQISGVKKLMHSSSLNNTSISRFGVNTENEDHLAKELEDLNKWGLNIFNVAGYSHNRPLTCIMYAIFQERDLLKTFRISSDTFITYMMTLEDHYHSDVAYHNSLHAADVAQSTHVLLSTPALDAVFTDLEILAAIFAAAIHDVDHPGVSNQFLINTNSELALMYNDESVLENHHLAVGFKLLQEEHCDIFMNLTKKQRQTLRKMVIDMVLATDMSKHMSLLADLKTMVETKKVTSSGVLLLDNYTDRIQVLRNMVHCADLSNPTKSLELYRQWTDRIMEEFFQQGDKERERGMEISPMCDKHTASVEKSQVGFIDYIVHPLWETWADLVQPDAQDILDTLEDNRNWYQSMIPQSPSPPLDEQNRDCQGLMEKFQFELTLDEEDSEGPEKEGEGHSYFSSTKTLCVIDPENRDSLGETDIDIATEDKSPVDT
Chain of Lysosomal acid glucosylceramidase (Homo sapiens) (P04062 whole entry, looked up): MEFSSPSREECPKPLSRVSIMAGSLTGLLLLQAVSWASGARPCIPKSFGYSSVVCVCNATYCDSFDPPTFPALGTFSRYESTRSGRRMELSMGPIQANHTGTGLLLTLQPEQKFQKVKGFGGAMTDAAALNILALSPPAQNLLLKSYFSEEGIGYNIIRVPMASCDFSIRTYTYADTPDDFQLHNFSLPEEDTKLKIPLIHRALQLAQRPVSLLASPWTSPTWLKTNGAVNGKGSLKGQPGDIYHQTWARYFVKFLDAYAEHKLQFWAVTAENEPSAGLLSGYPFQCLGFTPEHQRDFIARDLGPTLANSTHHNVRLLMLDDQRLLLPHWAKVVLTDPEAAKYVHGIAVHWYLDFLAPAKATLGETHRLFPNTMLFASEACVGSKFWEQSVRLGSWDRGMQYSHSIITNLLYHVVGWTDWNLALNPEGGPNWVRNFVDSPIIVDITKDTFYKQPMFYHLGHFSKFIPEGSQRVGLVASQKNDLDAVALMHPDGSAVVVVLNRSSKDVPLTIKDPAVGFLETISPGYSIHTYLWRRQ
Chain of Dual specificity protein kinase CLK4 (Homo sapiens) (Q9HAZ1 whole entry, looked up): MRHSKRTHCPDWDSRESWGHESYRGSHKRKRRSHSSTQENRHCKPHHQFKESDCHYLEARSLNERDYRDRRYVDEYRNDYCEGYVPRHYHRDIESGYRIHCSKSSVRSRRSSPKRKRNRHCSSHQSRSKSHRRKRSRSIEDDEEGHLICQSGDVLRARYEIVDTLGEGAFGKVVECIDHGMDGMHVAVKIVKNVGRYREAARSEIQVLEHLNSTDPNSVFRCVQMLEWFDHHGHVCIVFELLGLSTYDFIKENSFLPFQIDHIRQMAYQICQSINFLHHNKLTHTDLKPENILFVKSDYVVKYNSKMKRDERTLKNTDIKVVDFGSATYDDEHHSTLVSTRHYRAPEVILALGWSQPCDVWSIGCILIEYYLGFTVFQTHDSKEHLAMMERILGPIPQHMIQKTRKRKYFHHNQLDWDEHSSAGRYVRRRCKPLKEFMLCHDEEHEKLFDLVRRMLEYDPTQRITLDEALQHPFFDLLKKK

Cc1nc2cnc(OCc3ccccc3)nc2n(C)c1=O
13.5%: max response [9, 16]
inactive: Potency [1] > 11.4 µM | activity change, negative = inhibition [2] -10% | activity change, negative = inhibition [3] -3.24% | activity, negative = inhibition [4] -5.11% | Potency [5] > 9.22 µM | Potency [6] > 46 µM | outcome [7] | Potency [8] | activity change, negative = inhibition [9] 7.08% | Potency [10] | Potency [11] | Potency [12] | Potency [13] | Potency [14]
17.9%: max response [9, 17]

CS(=O)(=O)Nc1cccc(-c2ccc3ncnc(NC4CCNCC4)c3c2)c1
inactive: Potency [1] > 11.4 µM | activity change, negative = inhibition [2] 6.55% | activity change, negative = inhibition [3] 0.249% | activity, negative = inhibition [4] 4.8% | Potency [5] > 46 µM | Potency [6] > 46 µM | outcome [7] | Potency [8] | activity change, negative = inhibition [9] 4.99% | Potency [13] | Potency [14]
active: Potency [10] 11.2 µM | Potency [11] 7.08 µM | Potency [12] 11.2 µM
11%: max response [9, 17]
3.42%: max response [9, 16]

O=c1c(CCc2ccccc2)nc2cnc(N3CCOCC3)nc2n1Cc1cccs1
18.4%: max response [9, 17]
7.22%: max response [9, 16]
inactive: Potency [1] > 11.4 µM | activity change, negative = inhibition [2] -2.34% | activity change, negative = inhibition [3] -3.56% | activity, negative = inhibition [4] 2.46% | Potency [5] > 9.22 µM | Potency [6] > 46 µM | outcome [7] | activity change, negative = inhibition [9] 8.99% | Potency [10] | Potency [11] | Potency [12] | Potency [13] | Potency [14]

CN(C)c1ncc2nc(-c3cn(C)c4ccccc34)c(=O)n(C[C@H]3CCCO3)c2n1
8.36%: max response [9, 17]
inactive: Potency [1] > 11.4 µM | activity change, negative = inhibition [2] -23.8% | activity change, negative = inhibition [3] 3.82% | activity, negative = inhibition [4] -10.1% | Potency [5] > 9.22 µM | Potency [6] > 46 µM | outcome [7] | activity change, negative = inhibition [9] 6.78% | Potency [10] | Potency [11] | Potency [12] | Potency [13] | Potency [14]
5.1%: max response [9, 16]

COc1ccc(-c2nc3cnc(N4CCOCC4)nc3n(C)c2=O)cc1
inactive: Potency [1] > 11.4 µM | activity change, negative = inhibition [2] -14.2% | activity change, negative = inhibition [3] -0.157% | activity, negative = inhibition [4] -2.93% | Potency [5] > 9.22 µM | Potency [6] > 46 µM | outcome [7] | Potency [8] | activity change, negative = inhibition [9] 1.23% | Potency [10] | Potency [11] | Potency [12] | Potency [13] | Potency [14]
7.61%: max response [9, 16]
5.75%: max response [9, 17]

COc1cccc(Cn2c(=O)c(C)nc3cnc(OC)nc32)c1
inactive: Potency [1] > 11.4 µM | activity change, negative = inhibition [2] -5.98% | activity change, negative = inhibition [3] 5.79% | activity, negative = inhibition [4] -2.86% | Potency [5] > 9.22 µM | Potency [6] > 46 µM | outcome [7] | Potency [8] | activation [15] 12.8% | activity change, negative = inhibition [9] 5.06% | Potency [10] | Potency [11] | Potency [12] | Potency [13] | Potency [14]
15.1%: max response [9, 16]
19.3%: max response [9, 17]

CN(C)c1ncc2nc(-c3cc(F)cc(F)c3)c(=O)n(C[C@H]3CCCO3)c2n1
23.7%: max response [9, 17]
15.3%: max response [9, 16]
inactive: Potency [1] > 11.4 µM | activity change, negative = inhibition [2] 19.6% | activity change, negative = inhibition [3] 9.35% | activity, negative = inhibition [4] 29.3% | Potency [5] > 9.22 µM | Potency [6] > 46 µM | outcome [7] | Potency [8] | activity change, negative = inhibition [9] 7.12% | Potency [10] | Potency [11] | Potency [12] | Potency [13] | Potency [14]

CN(C)C(=O)c1ccc(-c2cc(-n3ccnc3)ncn2)cc1
inactive: Potency [1] > 11.4 µM | activity change, negative = inhibition [2] -15.5% | activity change, negative = inhibition [3] 7.69% | activity, negative = inhibition [4] 7.04% | Potency [5] > 46 µM | Potency [6] > 46 µM | outcome [7] | Potency [8] | activity change, negative = inhibition [9] 4.31% | Potency [13] | Potency [14]
14.1%: max response [9, 16]
16.5%: max response [9, 17]
active: Potency [10] 11.2 µM | Potency [11] 10 µM | Potency [12] 12.6 µM

COc1cccc(Nc2ncc3nc(-c4ccccc4)c(=O)n(Cc4cccs4)c3n2)c1
24.9%: max response [9, 17]
20.3%: max response [9, 16]
inactive: Potency [1] > 11.4 µM | activity change, negative = inhibition [2] -7.2% | activity change, negative = inhibition [3] -11.8% | activity, negative = inhibition [4] 21.9% | Potency [5] > 9.22 µM | Potency [6] > 46 µM | outcome [7] | activity change, negative = inhibition [9] 5.46% | Potency [10] | Potency [11] | Potency [12] | Potency [13] | Potency [14]

COCCn1c(=O)cnc2cnc(N3CCN(C)CC3)nc21
inactive: Potency [1] > 11.4 µM | activity change, negative = inhibition [2] -13.3% | activity change, negative = inhibition [3] -29.3% | activity, negative = inhibition [4] -12.7% | Potency [5] > 9.22 µM | Potency [6] > 46 µM | outcome [7] | Potency [8] | activity change, negative = inhibition [9] 0.388% | Potency [10] | Potency [11] | Potency [12] | Potency [13] | Potency [14]
3.72%: max response [9, 17]
4.53%: max response [9, 16]

CN(C)c1ncc2nc(-c3cc(F)cc(F)c3)c(=O)n(C3CC3)c2n1
14.6%: max response [9, 17]
inactive: Potency [1] > 11.4 µM | activity change, negative = inhibition [2] 5.31% | activity change, negative = inhibition [3] -6.61% | activity, negative = inhibition [4] 10.2% | Potency [5] > 9.22 µM | Potency [6] > 46 µM | outcome [7] | Potency [8] | activity change, negative = inhibition [9] 6.95% | Potency [10] | Potency [11] | Potency [12] | Potency [13] | Potency [14]
8.84%: max response [9, 16]

COc1ccccc1-c1nccc(NC2CCNCC2)n1
8.77%: max response [9, 17]
inactive: Potency [1] > 11.4 µM | activity change, negative = inhibition [2] 3.56% | activity change, negative = inhibition [3] 5.88% | activity, negative = inhibition [4] 27.9% | Potency [5] > 46 µM | Potency [6] > 46 µM | outcome [7] | Potency [8] | activity change, negative = inhibition [9] 2.87% | Potency [10] | Potency [11] | Potency [12] | Potency [13] | Potency [14]
7.38%: max response [9, 16]
